Results on 19 compounds are retold here after PubChem BioAssay (EPA / NIEHS).

Each structure is given as a SMILES string. Records with an inconclusive call do not appear. Calls of active or inactive are those of the source. How the source made its calls, unless noted: active means hit-call score of the fitted dose curve at least 0.9, where 1 is the maximum; inactive means score below 0.9.

A short description of assay [1]: CCTE_Harrill_HTTr_Viability_MCF7: CCTE's 6-hour Cell Viability Assessment for the High-Throughput Transcriptomics (HTTr) Platform, in MCF-7 cells cultured in DMEM + 10% fetal bovine serum, Harrill Lab (AID 2284010). The procedure, abridged: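 MCF-7 cells in DMEM + 10% FBS, 384-well, exposed 6 h to an eight-point dilution series. Membrane integrity scored by high-content imaging of propidium iodide exclusion; bidirectional fit versus DMSO.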

A short description of assay [2]: CCTE_Harrill_HTTr_Apoptosis_MCF7: CCTE's 6-hour Apoptosis Assessment for the High-Throughput Transcriptomics (HTTr) Platform, in MCF-7 cells cultured in DMEM + 10% fetal bovine serum, Harrill Lab (AID 2284011). The essentials: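 MCF-7 cells in DMEM + 10% fetal bovine serum were exposed to chemicals for 6 hours over an eight-point dilution series. Caspase-3/7 activation was imaged by high content imaging with CellEvent Caspase 3/7 Green; bidirectional fitting used DMSO as baseline.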

Assay [3] can be described thus: CCTE_Harrill_HTTr_CellCount_MCF7: CCTE's Cell Proliferation Assessment for the High-Throughput Transcriptomics (HTTr) Platform, Harrill Lab (AID 2284012; active means hit-call score of the fitted dose curve at least 0.9, where 1 is the maximum;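 further: cells exposed to compound for six hours; intended direction is loss of nuclei count meaning fewer cells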). The procedure, abridged:
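MCF7 cells exposed 6 hours to an eight-point dilution series; Hoechst-stained nuclei counted by high-content imaging. Bidirectional curve fitting against DMSO baseline.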

In the case of `Cc1cccc(N)c1`, the outcome in assay [1], in assay [2] and in assay [3] was inactive.
`CSC(C)(C)C=NO`: the result in assay [1], in assay [2] and in assay [3] was inactive.
`CCOC(=O)c1ccccc1C(=O)OCC`: the result in assay [1], in assay [2] and in assay [3] was inactive.
As to `CCOP(=S)(NC(C)C)Oc1ccccc1C(=O)OC(C)C` (stereo not drawn), the result in assay [1], in assay [2] and in assay [3] was inactive.
As to `CCCCc1ccccc1`, the result in assay [1], in assay [2] and in assay [3] was inactive.
On to `Cc1ccc([N+](=O)[O-])cc1C`, for which the result in assay [1] and in assay [2] was inactive.
On to `ClC(Cl)c1ccccc1`, for which the outcome in assay [1] and in assay [2] was inactive.
Consider `c1ccc2c(c1)sc1ccccc12`, for which the result in assay [1], in assay [2] and in assay [3] was inactive.
With `Nc1cc2c3c(c1)C(c1ccccc1)=N[C@@H](NC(=O)c1cccnc1)C(=O)N3CC2`, the result in assay [1] and in assay [2] was inactive.
Consider `CCCCC(CC)COC(=O)c1c(Br)c(Br)c(Br)c(Br)c1C(=O)OCC(CC)CCCC` (stereo not drawn), for which the outcome in assay [1], in assay [2] and in assay [3] was inactive.
In the case of `O=NN1CCCC1`, the result in assay [1], in assay [2] and in assay [3] was inactive.
Regarding `O=[N+]([O-])c1ccccc1`, the result in assay [1], in assay [2] and in assay [3] was inactive.
For `O=[N+]([O-])c1ccc(Cl)c(Cl)c1`, the outcome in assay [1], in assay [2] and in assay [3] was inactive.
With `Cc1c([N+](=O)[O-])cc2c(c1[N+](=O)[O-])C(C)(C)CC2(C)C`, the outcome in assay [1], in assay [2] and in assay [3] was inactive.
On to `COP(=O)(O)OC`, for which the result in assay [1], in assay [2] and in assay [3] was inactive.
For `CC(Cc1ccc(OCC(=O)O)cc1)NCC(O)c1csc(C(F)(F)F)n1` (stereo not drawn), the result in assay [1], in assay [2] and in assay [3] was inactive.
Consider `Nc1ccc([N+](=O)[O-])cc1Cl`, for which the outcome in assay [1], in assay [2] and in assay [3] was inactive.
In the case of `N#Cc1ccc(O)cc1`, the outcome in assay [1], in assay [2] and in assay [3] was inactive.
For `c1nc[nH]n1`, the outcome in assay [1] and in assay [2] was inactive.
